From PubChem BioAssay
S-ASM inh: Inhibitors of Secretory Acid Sphingomyelinase (S-ASM): qHTS. Sphingomyelin phosphodiesterase (Homo sapiens), P17405. placental ASM, HMU-PC fluorogenic substrate, 60 min. Potency, µM (series often up to 57.5 µM), for inactives: top-dose activity change, negative = inhibition, usual class: inhibitors. hit rate 0.006% among 340,000; also: potency is read from the fitted curve at half-maximal effect
Target sequence (P17405 47-631 limits assumed): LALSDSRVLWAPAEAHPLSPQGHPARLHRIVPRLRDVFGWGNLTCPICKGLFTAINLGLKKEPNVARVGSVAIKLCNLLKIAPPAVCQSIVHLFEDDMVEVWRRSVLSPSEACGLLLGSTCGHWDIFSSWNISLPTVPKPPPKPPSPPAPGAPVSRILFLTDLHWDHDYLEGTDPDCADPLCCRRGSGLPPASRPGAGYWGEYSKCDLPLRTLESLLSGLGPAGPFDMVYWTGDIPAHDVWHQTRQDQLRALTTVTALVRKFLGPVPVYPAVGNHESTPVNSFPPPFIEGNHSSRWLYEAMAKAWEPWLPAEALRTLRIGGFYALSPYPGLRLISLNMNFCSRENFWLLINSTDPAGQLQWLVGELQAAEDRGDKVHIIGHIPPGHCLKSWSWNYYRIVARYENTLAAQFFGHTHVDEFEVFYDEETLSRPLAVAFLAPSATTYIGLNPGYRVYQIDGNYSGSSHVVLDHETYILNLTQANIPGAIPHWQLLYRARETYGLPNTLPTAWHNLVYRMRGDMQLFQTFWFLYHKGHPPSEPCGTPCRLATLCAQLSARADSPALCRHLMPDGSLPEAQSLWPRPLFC
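Fluorogenic HMU-PC substrate (9 uM final) is turned over by placental ASM in 60 min at 37 C after a 10 min compound preincubation. Reaction ended by alkaline stop (pH 10), with fluorescence read at 386/447 nm.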
TGFb SMAD3 inh: qHTS for Inhibitors of TGF-b; hit rate 1.2% among 410,000; HepG2 CAGA-GFP TGF-b/SMAD3 reporter, GFP fluorescence, 18 h; TGF-beta stimulated, 500 pg/mL final; AID 588855, 2011; Potency, µM (doses to about 46.1 µM), for the others: top-dose activity, negative = inhibition, most hits filed as inhibitors; also: potency is read from the fitted curve at half-maximal effect; % is scaled to controls: 0 for no effect and ±100 for the full control effect; nearly all actives have a fitted effect of over 65% in size
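Per well, imaged GFP fluorescence of HEPG2 CAGA-GFP cells gives the signal; cells get compound, then TGF-beta (500 pg/mL final), 18 h at 37 degrees C; %Activity versus -TGF-beta and +DMSO controls.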
TDP1 cell CPT: qHTS for Inhibitors of human tyrosyl-DNA phosphodiesterase 1 (TDP1): qHTS in cells in presence of CPT | Potency, µM (series often up to 46.2 µM), without a hit: top-dose activity change, negative = growth inhibition, most hits filed as inhibitors | chicken DT40 Tdp1-/-;hTDP1 cells + 20 nM CPT, ATP luminescence, 48 h | hit rate 12% among 420,000 | AID 686979, 2013; also: potency is read from the fitted curve at half-maximal effect; % is scaled to controls: 0 for no effect and ±100 for the full control effect; nearly all actives have a fitted effect of over 55% in size
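Chicken DT40 Tdp1-/- cells complemented with human TDP1, 400 cells/well, exposed to compounds plus 20 nM camptothecin for at least 48 h at 37 C; viability read as ATP content by CellTiter-Glo luminescence.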
IL-1B inflam inh: qHTS for Inhibitors of Inflammasome Signaling: IL-1-beta AlphaLISA Primary Screen; THP-1 LPS/ATP IL-1B secretion, AlphaLISA, 16 h; active compounds read low; activity change, % at 57.5 µM; hit rate 4.7% among 360,000; AID 743279, 2014; in the data active = activity change below about -50%; inconclusive = mostly about -30% to -49%; also: % is scaled to controls: 0 for no effect and ±100 for the full control effect
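Secreted IL-1B measured by AlphaLISA bead assay after 16 h compound exposure of THP-1 cells; compounds (final up to 57.5 uM) added 1 h before LPS (250 ng/mL) and ATP (1.25 mM) stimulation; lower signal means less secretion.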
DT40 TDP1 no CPT: qHTS for Inhibitors of human tyrosyl-DNA phosphodiesterase 1 (TDP1): qHTS in cells in absence of CPT | DT40 Tdp1-/- hTDP1 cells, no CPT, ATP luminescence, 48 h | Potency, µM (highest dose often 46.2 µM), for inactives: at the highest dose activity change, negative = growth inhibition, actives largely listed as inhibitors | hit rate 15% among 420,000 | AID 686978, 2013; also: potency is read from the fitted curve at half-maximal effect; % is scaled to controls: 0 for no effect and ±100 for the full control effect; nearly all actives have a fitted effect of over 55% in size
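Readout: luminescence from CellTiter-Glo after 30 min in the dark at RT. Cells: DT40 Tdp1-/- with stable hTDP1, 400/well. Exposure: compounds alone, ≥48 hr, 37 °C.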
HepG2 tox: qHTS for Inhibitors of TGF-b: Cytotox Counterscreen | HepG2 CAGA-GFP viability, ATP luminescence, 18 h | Potency, µM (series often up to 46.1 µM), without a hit: at the top dose activity change, negative = cytotoxicity, actives largely listed as cytotoxic | hit rate 0.76% among 410,000 | AID 588856, 2011; also: potency is read from the fitted curve at half-maximal effect
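HepG2 CAGA-GFP cells (1000/well, DMEM with 1% FBS) received compound, then TGF-beta at 500 pg/mL final, and were incubated 18 hours at 37 degrees C. Viability was read by CellTiter-Glo luminescence. Media-only wells were set as complete cell-killing and DMSO as no toxicity.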
Active calls of the source: *. Sampled rows, rich in hits. Any-hit rate of the full collection: about 19%. Unless noted, calls follow the shape of the dose curve; as a rule, active = well fitted curve in the direction sought with a large enough effect; inconclusive = small, poorly fitted or top-dose-only effect, or another doubt; inactive = no such curve, though single readings can be large; an effect the other way counts as inactive or inconclusive.

How did COc1ccc(-c2cn3cc(C(F)(F)F)cc(Cl)c3n2)cc1 do in these assays?
S-ASM inh: 13%; TGFb SMAD3 inh: -15%; TDP1 cell CPT: inconclusive; IL-1B inflam inh: 58; DT40 TDP1 no CPT: 18µM*; HepG2 tox: -8%

How did O=C(Oc1cccc2cccnc12)c1ccc(N2C(=O)C3C4CCC(C4)C3C2=O)cc1 (stereo not drawn) do in these assays?
S-ASM inh: -3%; TGFb SMAD3 inh: inconclusive; TDP1 cell CPT: 0.52µM*; IL-1B inflam inh: -95*; DT40 TDP1 no CPT: 1µM*; HepG2 tox: -74%

How did O=C(O)c1ccc(N2C(=O)CC(SC(=NCc3ccc4c(c3)OCO4)Nc3ccc(F)cc3)C2=O)cc1 (stereo not drawn) do in these assays?
S-ASM inh: 2%; TGFb SMAD3 inh: 11%; TDP1 cell CPT: 1%; IL-1B inflam inh: -5; DT40 TDP1 no CPT: inconclusive; HepG2 tox: 5%

What do the screens show for `COc1ccc(NS(=O)(=O)c2ccc(C(=O)N3CCC(C)CC3)cc2)cc1`?
S-ASM inh: 1%; TGFb SMAD3 inh: -19%; TDP1 cell CPT: 23µM*; IL-1B inflam inh: -2; DT40 TDP1 no CPT: inconclusive; HepG2 tox: -8%

How did Cc1ccc(NC(=O)/C=C/c2ccc(Cl)cc2)c(Br)c1 do in these assays?
TGFb SMAD3 inh: 2%; HepG2 tox: -4%

What do the screens show for `COc1cccc(C2CC(c3ccccc3Cl)n3ncnc3N2)c1` (stereo not drawn)?
S-ASM inh: 7%; TGFb SMAD3 inh: -7%; TDP1 cell CPT: -22%; IL-1B inflam inh: -13; DT40 TDP1 no CPT: inconclusive; HepG2 tox: -9%

How did O=C(c1cccc(Cl)c1)C1CCCN(Cc2ccc(N3CCNC3=O)cc2)C1 (stereo not drawn) do in these assays?
S-ASM inh: -1%; TGFb SMAD3 inh: -15%; TDP1 cell CPT: inconclusive; IL-1B inflam inh: -4; DT40 TDP1 no CPT: inconclusive; HepG2 tox: -24%

How did O=C1C(Cc2ccccc2)Nc2ncnc(N3CCc4ccccc4C3)c2N1Cc1ccc(Cl)cc1 (stereo not drawn) do in these assays?
S-ASM inh: 9%; TGFb SMAD3 inh: 18µM*; TDP1 cell CPT: inconclusive; IL-1B inflam inh: -94*; DT40 TDP1 no CPT: inconclusive; HepG2 tox: -20%

How did COc1ccc(NC(=O)c2c(N)c(C(=O)c3ccc(OC)cc3)n3ccccc23)cc1 do in these assays?
TGFb SMAD3 inh: -10%; TDP1 cell CPT: -23%; DT40 TDP1 no CPT: inconclusive; HepG2 tox: -6%

Results for Cn1c(=O)c2nc(-c3ccccc3)oc2c2ccccc21 ?
S-ASM inh: -2%; TGFb SMAD3 inh: 0%; TDP1 cell CPT: -24%; IL-1B inflam inh: 2; DT40 TDP1 no CPT: 16µM*; HepG2 tox: -28%

How did CN(Cc1ccccc1)C(=O)c1ccccc1C(=O)OCC(=O)N(Cc1ccccc1)C(C)(C)C do in these assays?
S-ASM inh: -4%; TGFb SMAD3 inh: inconclusive; TDP1 cell CPT: 23µM*; IL-1B inflam inh: -50*; DT40 TDP1 no CPT: 15µM*; HepG2 tox: -14%

Results for CCn1ncc(/C=N\NC(=O)c2cc(-c3ccc(C)cc3C)nc3ccccc23)c1C ?
S-ASM inh: -10%; TGFb SMAD3 inh: 3%; TDP1 cell CPT: inconclusive; IL-1B inflam inh: 0; DT40 TDP1 no CPT: inconclusive; HepG2 tox: -4%

What do the screens show for `N#Cc1ccccc1CSc1nc2ccsc2c(=O)n1Cc1ccccn1`?
S-ASM inh: 2%; TGFb SMAD3 inh: 6%; TDP1 cell CPT: inconclusive; IL-1B inflam inh: 19; DT40 TDP1 no CPT: inconclusive; HepG2 tox: 6%

What do the screens show for `OCC(O)CSc1nc(-c2ccccc2)nc2c1CCC2` (stereo not drawn)?
S-ASM inh: 0%; TGFb SMAD3 inh: -3%; TDP1 cell CPT: -10%; IL-1B inflam inh: -3; DT40 TDP1 no CPT: -15%; HepG2 tox: -3%

Results for O=C(NCc1ccccc1Cl)C1CCN(c2cnccn2)CC1 ?
S-ASM inh: 12%; TGFb SMAD3 inh: -11%; TDP1 cell CPT: -27%; IL-1B inflam inh: 7; DT40 TDP1 no CPT: 2%; HepG2 tox: -3%

Results for O=C1NC[C@@H](c2ccccc2)OC(=O)[C@H](Cc2ccc(F)cc2)C/C=C\C[C@H]1CC(=O)N(CCO)Cc1ccccc1 ?
S-ASM inh: 0%; TGFb SMAD3 inh: -24%; TDP1 cell CPT: 21µM*; IL-1B inflam inh: inconclusive; DT40 TDP1 no CPT: 16µM*; HepG2 tox: -18%

Results for CCOC(=O)c1ccc2nc(C)c(CCC(C)=O)c(Cl)c2c1 ?
S-ASM inh: -4%; TGFb SMAD3 inh: 6%; TDP1 cell CPT: -8%; IL-1B inflam inh: 4; DT40 TDP1 no CPT: -2%; HepG2 tox: 2%

What do the screens show for `Cc1ccccc1Cn1c(=O)n(Cc2ccco2)c(=O)c2ccccc21`?
S-ASM inh: -3%; TGFb SMAD3 inh: 10%; TDP1 cell CPT: 15µM*; IL-1B inflam inh: 0; DT40 TDP1 no CPT: inconclusive; HepG2 tox: -43%

How did COc1cc(OC)c(/C=C/c2nccc3ccccc23)c(OC)c1 do in these assays?
TGFb SMAD3 inh: inconclusive; TDP1 cell CPT: 0.071µM*; DT40 TDP1 no CPT: 0.1µM*; HepG2 tox: -31%

Results for CCOC(=O)C1=C(CN2CCN(C(=O)c3ccco3)CC2)NC(=O)NC1c1ccc(Cl)cc1 (stereo not drawn) ?
S-ASM inh: 2%; TGFb SMAD3 inh: -12%; TDP1 cell CPT: inconclusive; IL-1B inflam inh: -11; DT40 TDP1 no CPT: inconclusive; HepG2 tox: 1%

Results for CCCN1CCC(=O)N(CCO)CC1 ?
S-ASM inh: 0%; TGFb SMAD3 inh: 3%; TDP1 cell CPT: 15%; IL-1B inflam inh: 10; DT40 TDP1 no CPT: 1%; HepG2 tox: 0%

Results for CCOC(=O)c1ccccc1NC(=O)COC(=O)CCNS(=O)(=O)c1cccs1 ?
S-ASM inh: -1%; TGFb SMAD3 inh: 0%; TDP1 cell CPT: 4%; IL-1B inflam inh: 22; DT40 TDP1 no CPT: 1%; HepG2 tox: 0%

Results for Cc1nn(C)c(Cl)c1CN1CCCC(C(=O)Nc2ccc(-c3cscn3)cc2)C1 (stereo not drawn) ?
S-ASM inh: -3%; TGFb SMAD3 inh: 5%; TDP1 cell CPT: 16µM*; IL-1B inflam inh: -69*; DT40 TDP1 no CPT: inconclusive; HepG2 tox: -27%

What do the screens show for `Cc1ccc(-c2csc(NC(=O)c3ccco3)n2)cc1C`?
S-ASM inh: -6%; TGFb SMAD3 inh: -10%; TDP1 cell CPT: -9%; IL-1B inflam inh: -26; DT40 TDP1 no CPT: inconclusive; HepG2 tox: -25%
